Assay results as given in PubChem BioAssay (NCI).
This is part of a sample that, as a whole, favours compounds with a hit. Of some 79,000 tested, about 15% had one in any assay. Values without a mark were called inactive. Calls of active or inactive are those of the source. No stated cut-off is given here; in the data, active means growth inhibition above about 70%; inactive means the rest.

Tests used:
[1] = NCI Yeast Anticancer Drug Screen. Data for the rad50 strain (AID 155);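 further: 0% = growth of vehicle-only cultures of the same strain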; settings: S. cerevisiae rad50 strain growth inhibition, hits give high values
Method in brief: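 Readout: growth inhibition relative to vehicle-treated cultures. Compound exposure was carried out in a genetically defined yeast strain deficient in DNA damage repair.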

[2] = NCI Yeast Anticancer Drug Screen. Data for the mec2-1 strain (AID 157); settings: S. cerevisiae mec2-1 strain, hits give high values
Method in brief: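 Strain: mec2-1 (DNA repair/cell cycle alteration). Compound exposure, then growth measured; inhibition expressed relative to vehicle.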

[3] = NCI Yeast Anticancer Drug Screen. Data for the sgs1 mgt1 strain (AID 161);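 further: 0% = growth of cultures given vehicle only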; settings: S. cerevisiae sgs1 mgt1 strain, hits give high values
Method in brief: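 Inhibition of yeast growth, normalised to vehicle-treated controls, is reported for a strain bearing genetic alterations in DNA damage repair.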

[4] = NCI Yeast Anticancer Drug Screen. Data for the cln2 rad14 strain (AID 165);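 further: 0% = growth equal to vehicle treated cultures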; settings: S. cerevisiae cln2 rad14 strain, hits give high values
Method in brief: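 Compounds are applied to the cln2 rad14 yeast strain, and growth is then compared with that of vehicle-treated cultures to give inhibition.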

[5] = NCI Yeast Anticancer Drug Screen. Data for the bub3 strain (AID 167); settings: S. cerevisiae bub3 mutant strain, hits give high values
Method in brief: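 Readout: yeast growth inhibition, expressed relative to vehicle-only wells. The test organism is a mutant strain from a panel with lesions in DNA repair or checkpoint genes.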

[6] = NCI Yeast Anticancer Drug Screen. Data for the mlh1 rad18 strain (AID 175); settings: S. cerevisiae mlh1 rad18 strain growth inhibition, hits give high values
Method in brief: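 Read-out is yeast growth inhibition, calculated against vehicle-only controls. The compound was applied to a strain engineered with DNA damage repair alterations.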

[7] = at 5.0 µM (retest, dose inferred, filed as 0.5)
[8] = at 50.0 µM (retest, dose inferred, filed as 5.0)

| Compound | growth inhibition [1, 7] [%] | growth inhibition [1, 8] | growth inhibition ([1]; at 50.0 µM) | growth inhibition [2, 7] [%] | growth inhibition [2, 8] | growth inhibition ([2]; at 50.0 µM) | growth inhibition [3, 7] [%] | growth inhibition [3, 8] | growth inhibition ([3]; at 50.0 µM) | growth inhibition [4, 7] [%] | growth inhibition [4, 8] | growth inhibition ([4]; at 50.0 µM) | growth inhibition [5, 7] [%] | growth inhibition [5, 8] | growth inhibition ([5]; at 50.0 µM) | growth inhibition [6, 7] [%] | growth inhibition [6, 8] | growth inhibition ([6]; at 50.0 µM) |
| --- | --- | --- | --- | --- | --- | --- | --- | --- | --- | --- | --- | --- | --- | --- | --- | --- | --- | --- |
| O=C(/C=C/C(=N\Nc1ccccc1)c1ccccc1)c1ccccc1 | 21 | 90% (active) | 37.9% | 23 | 99% (active) | 13.9% | 27 | 96% (active) | 26.4% | 46 | 98% (active) | 30.9% | 67 | 99% (active) | 21.5% | 47 | 95% (active) | 72% (active) |
| CCCC(C)(O)C(C)CC (configuration not stated) | 2 | 5% | 19.1% | 0 | -1% | 9.3% | -1 | 0% | -0.85% | -3 | -8% | -6.9% | -3 | 8% | 2.45% | -2 | 0% | 7.7% |
| NC(=O)CC1CCC(c2ccccc2)CC1 (configuration not stated) | -1 | -59% | 44% | -6 | -23% | 6.95% | -1 | -14% | 77.3% (active) | 2 | -8% | -47.6% | -12 | -53% | 12.7% | 0 | -31% | 41.8% |
| O=[N+]([O-])c1ccc(S(=O)(=O)Cc2ccccc2)c2nonc12 | 6 | 99% (active) | 99% (active) | 11 | 99% (active) | 98.8% (active) | 10 | 99% (active) | 99% (active) | -11 | 98% (active) | 96.3% (active) | 2 | 99% (active) | 98.4% (active) | 6 | 99% (active) | 98.2% (active) |
| CS[C@H]1CC[C@H]2[C@@H]3CCc4cc(O)ccc4[C@H]3CC[C@]12C | 0 | 73% (active) | 71.6% (active) | 2 | 66% | 61.8% | 0 | 71% (active) | 63.4% | 7 | 85% (active) | 87.6% (active) | 12 | 81% (active) | 82.8% (active) | -8 | 75% (active) | 85.8% (active) |
| O=C(NCCCN1CC2CCCC2C1)C(C1CCCCC1)C1CCCCC1 (configuration not stated) | -5 | 94% (active) | 99.6% (active) | -12 | 76% (active) | 99.5% (active) | -9 | 92% (active) | 99.5% (active) | 0 | 98% (active) | 99.2% (active) | -22 | 99% (active) | 99.5% (active) | – | – | – |
| CC(=O)N(C1=C(Cl)C(=O)c2ccccc2C1=O)c1ccc(F)cc1 | 28 | 99% (active) | 98.8% (active) | 39 | 98% (active) | 99.3% (active) | 35 | 99% (active) | 99.4% (active) | 13 | 98% (active) | 94.4% (active) | 57 | 99% (active) | 97.4% (active) | – | – | – |
| CCOC(=O)c1ccc(C(C)C)cc1 | 3 | 96% (active) | 40.5% | 3 | 100% (active) | 79.6% (active) | 3 | 94% (active) | 55.5% | -1 | 97% (active) | 21.6% | 4 | 99% (active) | 84.3% (active) | – | – | – |
| Cc1cc(C(=O)CBr)c(CN2C(=O)c3ccccc3C2=O)c(=O)n1C | 17 | 98% (active) | 63.3% | 49 | 99% (active) | 12.3% | 25 | 99% (active) | 74.3% (active) | 11 | 98% (active) | 2% | 18 | 98% (active) | 31.2% | 64 | 99% (active) | 38% |
| Cc1cccc2c1NC(c1c(C)[nH]c3ccccc13)C2 (configuration not stated) | 1 | 10% | 28.8% | -1 | 5% | 25.3% | -4 | 8% | 27.2% | 0 | -2% | 30.4% | -3 | 17% | 30.1% | – | – | – |
| SCCc1ccccn1 | -3 | 20% | 0.4% | -2 | 20% | 42% | 1 | 13% | 3.65% | -6 | 10% | 15.1% | -1 | 14% | 32.1% | -1 | 19% | 73.1% (active) |
| CCOC(=O)Cn1c(=O)c2nc(SC)sc2n(-c2ccc(C)cc2)c1=S | -3 | -1% | -4.9% | -1 | -10% | -6.25% | 0 | 6% | 27.1% | 14 | 17% | 34% | 1 | 9% | -10.4% | 2 | 12% | -19% |
| C#Cc1cccc(N=Cc2cc(Cl)cc(Cl)c2O)c1 | 13 | 90% (active) | 94.6% (active) | 8 | 90% (active) | 94.3% (active) | 20 | 97% (active) | 97.8% (active) | -1 | 91% (active) | 62.4% | -1 | 80% (active) | 89.9% (active) | 20 | 98% (active) | 97.2% (active) |
| COC1=CC(=O)c2ncccc2C1=O | 13 | 92% (active) | 91.8% (active) | 6 | 83% (active) | 78.5% (active) | 8 | 81% (active) | 84.8% (active) | -3 | 93% (active) | 89.2% (active) | 2 | 81% (active) | 46.6% | 9 | 93% (active) | 95.1% (active) |
| Oc1[nH]c2ccccc2c1N=NC(=S)N1CCCCCC1 | 6 | 98% (active) | 54.5% | -5 | 97% (active) | 72.2% (active) | -13 | 98% (active) | 83.2% (active) | -17 | 98% (active) | 78.5% (active) | -28 | 99% (active) | 87.1% (active) | -8 | 98% (active) | 79.8% (active) |
| O=C(/C=N/O)Nc1ccc(Cl)c(I)c1 | -32 | 83% (active) | 85.2% (active) | -15 | 87% (active) | 86.5% (active) | -17 | 85% (active) | 80.2% (active) | 5 | 88% (active) | 81.9% (active) | -9 | 93% (active) | 86.8% (active) | -24 | 92% (active) | 84.6% (active) |
| Cc1cc(Br)c(P(=O)(O)O)cc1[N+](=O)[O-] | -3 | -10% | 74.1% (active) | -7 | -3% | 42.7% | -3 | -14% | 72% (active) | 0 | -5% | -2.55% | 3 | 6% | 4.4% | 3 | -4% | 64% |
| C#CC(CC)(CC)NC(=O)NC(C)(C)C | 0 | -18% | 2.1% | -26 | -25% | 0.85% | -11 | -1% | 35.5% | 2 | 23% | -1.85% | -19 | -17% | 28.4% | – | – | – |
| CCCC(C)OC(=O)Nc1cccc(Cl)c1 (configuration not stated) | -15 | 3% | 98.4% (active) | -4 | -7% | 98.2% (active) | -2 | -10% | 98.9% (active) | -29 | -1% | 97.9% (active) | -21 | 1% | 97.5% (active) | – | – | – |
| N#CSCCl | 0 | 42% | 91.7% (active) | 5 | 75% (active) | 92% (active) | -2 | 20% | 93.8% (active) | 1 | 61% | 91% (active) | -4 | 93% (active) | 92.3% (active) | 3 | 87% (active) | 92% (active) |
